From PubChem BioAssay
Several values for one entry are separate records, joined by “and”; a condition that tells them apart may be missing. Identical values can stand only once. Results filed as inconclusive are left out. Activity calls are given as the source filed them.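 Rule for the calls, unless noted: active = normalized viability below 100% at a tested concentration; inactive = the rest.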

Key:
[1] = liver-stage malaria parasite growth inhibition, primary screen, cell-based, HepG2, luciferase luminescence, HepG2 viability (AID 624349; in the data active = parasite load remaining mostly below about 12%, no sharp cut-off; inactive = mostly above about 10%;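 note: 100% = mean of DMSO negative control wells on the same plate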); conditions: P. berghei liver stage in HepG2, luciferase luminescence, concentration not given here; parasite load remaining: stronger effect = lower value; viability: measured here: HepG2 viability without parasites
[2] = stimulators of nuclear beta-catenin in C2C12, primary screen, imaging, WNT3A-conditioned medium, mouse C2C12, NPC library (AID 1117326; in the data active = nuclear beta-catenin stimulation mostly above about 4.2%, no sharp cut-off; inactive = mostly below about 10%); conditions: stronger effect = higher value
[3] = stimulators of insulin release from INS-1E, primary screen, cell-based, 5 mM glucose, NPC library (AID 1117329;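 active = compound raises insulin release from rat beta cells at 5 mM glucose, no numeric limit stated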); conditions: rat INS-1E insulin secretion, at 10 µM, stronger effect = higher value
[4] = growth inhibition of GSK3B-pretreated HCT116 cells – cell-based, CellTiter-Glo, 0.2 to 20 µM (AID 1117336;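 active = compounds lowering colon cancer cell viability after pretreatment blocking the GSK3B kinase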); conditions: HCT116 viability after GSK3B inhibitor, at 20 µM, stronger effect = higher value
[5] = inhibition of endothelial tube formation, primary screen, imaging, VEGF stimulated, CD31 staining, tube area, NPC library (AID 1117340;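 active = compound that reduces growth-factor-driven endothelial tube area in a mixed cell culture, no cutoff stated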); conditions: VEGF-stimulated ADSC/ECFC co-culture, at 10 µM, stronger effect = higher value
[6] = glucagon-like peptide 1 release enhancers, primary assay, NCI-H716 cell line, NPC library (AID 1117341;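 active = compound raises GLP1 secretion from the human gut endocrine cells, with no numeric limit stated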); conditions: NCI-H716 cells, at 10 µM, stronger effect = higher value
[7] = HCT116 colon cancer cell growth inhibition, primary screen, CellTiter-Glo luminescence, NPC library (AID 1117342;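 active = compounds that lower survival of HCT116 colon cancer cells in the luminescence readout, no numeric limit stated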); conditions: at 20 µM (top of the series)
[8] = CellTiter-Glo luminescent readout of SW480 viability loss, NPC library primary (AID 1117343;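 active = compounds that lower viability of the colon cancer cells in the luminescence readout, with no numeric limit stated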); conditions: CellTiter-Glo luminescence; at 20 µM (top of the series) unless noted
[9] = decreased DLD-1 cellular survival, CellTiter-Glo luminescent readout, NPC compound collection, primary HTS (AID 1117346;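 active = compounds that lower survival of DLD-1 colon cancer cells in the luminescence readout, no cutoff given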); conditions: DLD-1 viability, CellTiter-Glo luminescence; at 20 µM (top of the series)
[10] = growth inhibition of DIPG glioma cells, dose response, cell-based, SU-DIPG-XVII, MIPE5.0, CellTiter-Glo, qHTS (AID 1347060; cut-off not given, nearly all actives have AC50 up to about 26 µM;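 note: cells exposed to compound for 48 hours before viability readout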); conditions: SU-DIPG-XVII viability, CellTiter-Glo ATP luminescence
[11] = growth inhibition of DIPG glioma cells, dose response, cell-based, SU-DIPG-XIII, MIPE4.0, CellTiter-Glo, qHTS (AID 1347061; cut-off not given, nearly all actives have AC50 up to about 37 µM;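 note: cells exposed to compound for 48 hours before readout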); conditions: SU-DIPG-XIII viability, CellTiter-Glo ATP luminescence
[12] = growth inhibition of DIPG glioma cells, dose response, cell-based, JHH-DIPG-1, MIPE4.0, CellTiter-Glo, qHTS (AID 1347062; cut-off not given, nearly all actives have AC50 up to about 27 µM;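 for AC50: cells exposed to compound for two days before readout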); conditions: JHH-DIPG-1 viability, CellTiter-Glo ATP luminescence
[13] = SU-DIPG-XXV glioma cell viability, MIPE5.0 library, qHTS (AID 1347068; cut-off not given, nearly all actives have IC50 up to about 30 µM;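 for IC50: cells exposed to compound for 48 hours before viability readout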)
[14] = sensitizers of A549 cells to miR-34 induction, primary screen, imaging, A549 dox-inducible miR-34, nuclei and caspase counts (AID 1347080;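 active = compounds whose cell count with miR-34 switched on is under 0.7 times the count with it off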); conditions: A549 miR-34 inducible, Hoechst nuclei count, 48 h
[15] = survival rescue of mitochondrial mutant cells in low glucose, primary screen, MELAS cybrids, Rieske KO mouse fibroblasts, CellTiter-Glo (AID 1508586;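 active = mean z-score across replicates of 1.96 or higher in either the MELAS or the Rieske mutant cell line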;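 note: z relative to plate mean and SD of compound and empty wells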)
[16] = tested on: Aerobactin synthetase IucA (Klebsiella pneumoniae); assay: IucA aerobactin synthetase inhibitors, biochemical, Tocris library, absorbance (AID 1345561; call rule not given here;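 note: 100% = enzyme without compound and 0% = no enzyme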); conditions: purified IucA enzyme assay, absorbance (OD) read-out; stronger effect = lower value;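 tested at 8 µM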
[17] = viability rescue of complex I mutant cybrids, primary screen, cell-based, galactose medium, ATP luminescence (AID 1645843;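 active = z-score of at least 1.8 in each of two replicates, scored against plate mean and spread of sample wells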;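 note: positive z means more ATP and so rescue of galactose-driven cybrid death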); conditions: complex I mutant cybrid cells, 72 h, stronger effect = higher value
[18] = ovarian cancer cell viability with rucaparib, profiling panel, oncology-focused library, rucaparib conditional (AID 1508598); conditions: patient-derived ovarian cancer cells, CellTiter-Glo viability, 144 h, stronger effect = lower value
[19] = stronger effect = lower value, cell number ratio, induced over uninduced
[20] = measured here: relative caspase fold change +Dox/-Dox
[21] = measured here: total cells with miR-34 induction, stronger effect = lower value
[22] = measured here: total cells without miR-34 induction

NS(=O)(=O)c1cc(Cl)c(Cl)c(S(N)(=O)=O)c1
8460 and 8780: cell count [14, 21]
1.4 and 0.793: fold change [14, 20]
0.943 and -0.845: z-score ([15]; Rieske KO mouse fibroblast survival, CellTiter-Glo 72 h)
inactive: parasite load remaining [1] 89.1% | nuclear beta-catenin stimulation ([2]; at 10 µM) -1.4% | insulin secretion stimulation [3] 3.3% | viability decrease [4] 1% | tube area decrease [5] -7.2% | GLP1 secretion stimulation [6] 0.3% | inhibition of viability [7] 6.4% | viability decrease (inhibition) [8] 6.1% | viability decrease (inhibition) [9] -8.2% | outcome [11] | outcome [12] | outcome [13] | fold change [14, 19] 0.878 and 0.937 | z-score ([15]; MELAS cybrid survival, CellTiter-Glo 48 h, stronger effect = higher value) -0.199 and -0.0719
9640 and 9360: cell count [14, 22]
active: AC50 [10] 26300 nM
0.4%: nuclear beta-catenin stimulation ([2]; stimulation, at 2 µM)
104%: viability [1]

NCCNC(=O)c1ccc(Cl)cn1
9430: cell count [14, 22]
0.2%: nuclear beta-catenin stimulation ([2]; stimulation, at 2 µM)
8230: cell count [14, 21]
inactive: nuclear beta-catenin stimulation ([2]; at 10 µM) 1.5% | insulin secretion stimulation [3] -1.7% | viability decrease [4] -5.05% | tube area decrease [5] -14.8% | GLP1 secretion stimulation [6] -1.7% | inhibition of viability [7] -6.5% | viability decrease (inhibition) [8] 16.3% | viability decrease (inhibition) [9] -10.3% | remaining activity [16] 98% | fold change [14, 19] 0.873 | z-score [17] 0.045
1.55: fold change [14, 20]

CC1(COc2ccc(CC3SC(=O)NC3=O)cc2)CCCCC1 (stereo unspecified)
1.87 and 1.11 and 0.669: fold change [14, 20]
1.5%: nuclear beta-catenin stimulation ([2]; stimulation, at 2 µM)
inactive: nuclear beta-catenin stimulation ([2]; at 10 µM) 2.4% | insulin secretion stimulation [3] 1.9% | tube area decrease [5] 14% | GLP1 secretion stimulation [6] 6.6% | remaining activity [16] 110% | fold change [14, 19] 0.913 and 1.03 and 0.948 | z-score [17] -0.49
active: viability decrease [4] 99% | inhibition of viability [7] 101% | viability decrease (inhibition) [8] 146% | viability decrease (inhibition) [9] 105%
5590 and 5930 and 7780: cell count [14, 21]
6130 and 5780 and 8200: cell count [14, 22]

CCC(CC)(CC(=O)Nc1cccc(/C=C/c2nc(C3CCC3)cs2)c1)C(=O)O
active: viability decrease [4] 96.6% | viability decrease (inhibition) [9] 70.9% | z-score [17] 2.4
inactive: nuclear beta-catenin stimulation ([2]; at 10 µM) 0% | insulin secretion stimulation [3] 1% | tube area decrease [5] 5.4% | GLP1 secretion stimulation [6] 1.7% | inhibition of viability [7] 42.9% | viability decrease (inhibition) [8] 41% | remaining activity [16] 89.3% | fold change [14, 19] 0.829
8810: cell count [14, 22]
0.1%: nuclear beta-catenin stimulation ([2]; stimulation, at 2 µM)
1.27: fold change [14, 20]
7300: cell count [14, 21]

CC(C)C[C@H](NC(=O)[C@H](Cc1ccccc1)NC(=O)c1cnccn1)B(O)O
137%: nuclear beta-catenin stimulation ([2]; stimulation, at 2 µM)
inactive: insulin secretion stimulation [3] 2.1% | GLP1 secretion stimulation [6] 1.6% | viability ([18]; at 0.000305 µM, OCI-C5x cells, with rucaparib 10 µM, 100% = cells with rucaparib alone) 114% | viability ([18]; at 0.000305 µM, OCI-C5x cells, without rucaparib) 117% | viability ([18]; at 0.00122 µM, OCI-C5x cells, with rucaparib 10 µM, 100% = cells with rucaparib alone) 114% | viability ([18]; at 0.00122 µM, OCI-C5x cells, without rucaparib) 113% | viability ([18]; at 0.00488 µM, OCI-C5x cells, with rucaparib 10 µM, 100% = cells with rucaparib alone) 119% | viability ([18]; at 0.00488 µM, OCI-C5x cells, without rucaparib) 115% | viability ([18]; at 0.00488 µM, OCI-P5x cells, with rucaparib 20 µM, 100% = cells with rucaparib alone) 102%
active: nuclear beta-catenin stimulation ([2]; at 10 µM) 132% | viability decrease [4] 99% | tube area decrease [5] 107% | inhibition of viability [7] 100% | viability decrease (inhibition) [8] 132% | viability decrease (inhibition) [9] 95.4% | AC50 [10] 20.9 nM | AC50 [11] 2090 nM | AC50 [12] 20.9 nM | IC50 [13] 26.3 nM | viability ([18]; at 0.000305 µM, OCI-P5x cells, with rucaparib 20 µM, 100% = cells with rucaparib alone) 85.1% | viability ([18]; at 0.000305 µM, OCI-P5x cells, without rucaparib) 23.5% | viability ([18]; at 0.00122 µM, OCI-P5x cells, with rucaparib 20 µM, 100% = cells with rucaparib alone) 85.3% | viability ([18]; at 0.00122 µM, OCI-P5x cells, without rucaparib) 28.3% | viability ([18]; at 0.00488 µM, OCI-P5x cells, without rucaparib) 94.3% | viability ([18]; at 0.0195 µM, OCI-C5x cells, with rucaparib 10 µM, 100% = cells with rucaparib alone) 38.9% | viability ([18]; at 0.0195 µM, OCI-C5x cells, without rucaparib) 15.9% | viability ([18]; at 0.0195 µM, OCI-P5x cells, with rucaparib 20 µM, 100% = cells with rucaparib alone) 5.88% | viability ([18]; at 0.0195 µM, OCI-P5x cells, without rucaparib) 1.5% | viability ([18]; at 0.0781 µM, OCI-C5x cells, with rucaparib 10 µM, 100% = cells with rucaparib alone) 2.87% | viability ([18]; at 0.0781 µM, OCI-C5x cells, without rucaparib) 2.36% | viability ([18]; at 0.0781 µM, OCI-P5x cells, with rucaparib 20 µM, 100% = cells with rucaparib alone) 1.94% | viability ([18]; at 0.0781 µM, OCI-P5x cells, without rucaparib) 1.08% | viability ([18]; at 0.313 µM, OCI-C5x cells, with rucaparib 10 µM, 100% = cells with rucaparib alone) 2.19% | viability ([18]; at 0.313 µM, OCI-C5x cells, without rucaparib) 1.67% | viability ([18]; at 0.313 µM, OCI-P5x cells, with rucaparib 20 µM, 100% = cells with rucaparib alone) 1.91% | viability ([18]; at 0.313 µM, OCI-P5x cells, without rucaparib) 0.96% | viability ([18]; at 1.25 µM, OCI-C5x cells, with rucaparib 10 µM, 100% = cells with rucaparib alone) 1.59% | viability ([18]; at 1.25 µM, OCI-C5x cells, without rucaparib) 1.6% | viability ([18]; at 1.25 µM, OCI-P5x cells, with rucaparib 20 µM, 100% = cells with rucaparib alone) 1.8% | viability ([18]; at 1.25 µM, OCI-P5x cells, without rucaparib) 0.86% | viability ([18]; at 5 µM, OCI-C5x cells, with rucaparib 10 µM, 100% = cells with rucaparib alone) 1.34% | viability ([18]; at 5 µM, OCI-C5x cells, without rucaparib) 1.65% | viability ([18]; at 5 µM, OCI-P5x cells, with rucaparib 20 µM, 100% = cells with rucaparib alone) 1.02% | viability ([18]; at 5 µM, OCI-P5x cells, without rucaparib) 0.609%
